{"source": "ChEMBL document CHEMBL1157539", "about": "“Thousands of chemical starting points for antimalarial lead identification” (Nature, 2010)"}
{"tested_on": "HepG2", "experiment": "GSK_TCMDC: Percent inhibition of human HepG2 cell line. Test compounds present at 10uM.", "assay_type": "functional", "units": {"Inhibition": "%"}}
{"smiles": "CC(C)n1cc(CN2CCCC(C(=O)Nc3cccc(-c4cc5ccccc5[nH]4)c3)C2)cn1", "note": "(stereo not given)", "Inhibition": 34}
{"smiles": "COc1ccc2nc3cc(Cl)ccc3c(Nc3ccc(O)c(CNC(C)C)c3)c2c1", "Inhibition": 5}
{"smiles": "Cc1ccc2[nH]c3c(NCCCN4CCOCC4)ncnc3c2c1", "Inhibition": 0}
{"smiles": "CC(=O)Oc1ccc(C(=O)Oc2ccccc2C#CC#N)cc1OC(C)=O", "Inhibition": 23}
{"smiles": "CC(=O)O.C[C@H](NC(=O)[C@H](Cc1ccccc1)NC(=O)OC(C)(C)C)C(=O)N[C@@H](CC1CCCCC1)C(O)CN", "note": "(stereo not given in full)", "Inhibition": 0}
{"smiles": "O=C(O)C(F)(F)F.c1cc(CN2CCCCC2)cc(-c2csc(-c3nc4ccccc4[nH]3)c2)c1", "Inhibition": 26}
{"smiles": "CN(C)CCCOc1c(C(C)(C)C)cc(-c2cc(C(C)(C)C)c(OCCCN(C)C)c(C(C)(C)C)c2)cc1C(C)(C)C", "Inhibition": 25}
{"smiles": "O=C(Cc1c[nH]cn1)Nc1ccc(-c2cccc(-c3nc4cc(F)ccc4[nH]3)c2)cc1", "Inhibition": 28}
{"smiles": "Cl.O=C(Nc1cc(Cl)cc(Cl)c1)Nc1ccnc2ccccc12", "Inhibition": 15}
{"smiles": "O=C(Nc1nc(-c2ccccn2)cs1)c1ccc(Br)s1", "Inhibition": 40}
{"smiles": "O=C(NCCc1ccccc1)[C@H](Cc1ccccc1)Nc1ccnc(NCC2CCCCC2)n1.O=C(O)C(F)(F)F", "Inhibition": 11}
{"smiles": "CN(C)C1CCN(Cc2ccc(N3CCN(Cc4cccc5[nH]ccc45)CC3)nc2)CC1", "Inhibition": 11}
{"smiles": "Cc1cnn(-c2cccc(C(=O)NC3CCC(CCN4CCc5ccc(C#N)cc5CC4)CC3)c2)c1.Cl", "note": "(stereo not given)", "Inhibition": 24}
{"smiles": "Cc1noc(C)c1-c1cccc(C(=O)NC2CCN(CCNC(=O)C(c3ccccc3)c3ccccc3)CC2)c1.O=C(O)C(F)(F)F", "Inhibition": 27}
{"smiles": "N#Cc1ccc(/C=C/C(=O)NCCCCCN2CCCN(C(=O)Nc3ccc(Cl)c(C(F)(F)F)c3)CC2)cc1", "Inhibition": 28}
{"smiles": "CCCN1CC[C@@H](CCCc2ccnc3ccc(O)cc23)[C@@H](CC)C1.Cl", "Inhibition": 10}
{"smiles": "Cc1ccc(CCOCCCCCNCC(O)c2cc(Cl)c(N)c(Cl)c2)cc1", "note": "(stereo not given)", "Inhibition": 10}
{"smiles": "COc1ccc2nccc(N3CCC(NCCNS(=O)(=O)c4ccc5c(c4)NC(=O)CS5)C3)c2n1.Cl", "note": "(stereo not given)", "Inhibition": 12}
{"smiles": "CC(C)c1ncc(-c2ccncc2)c(C2CCC(CNC(=O)c3cccnc3)CC2)n1", "note": "(stereo not given)", "Inhibition": 0}
{"smiles": "Cc1cc(NCC2CCN(CC3CCCCC3)C2)nc(Nc2ccc(Br)cc2)n1", "note": "(stereo not given)", "Inhibition": 0}
{"smiles": "CCCC1N=C(N)N=C(N)N1c1ccccc1.Cl", "note": "(stereo not given)", "Inhibition": 0}
{"smiles": "CCCCCn1c(Sc2ccc(C#N)c([N+](=O)[O-])c2)nnc1-c1ccc(Cl)cc1", "Inhibition": 18}
{"smiles": "Nc1nc(N)c2c(ccc3c2ccn3Cc2ccc(Cl)cc2)n1", "Inhibition": 100}
{"smiles": "CCCNCc1ccc(-c2ccc(CN(CCOC)C(=O)CCC(=O)c3ccc(OC)c(F)c3)cc2)nc1.O=C(O)C(F)(F)F", "Inhibition": 13}
{"smiles": "CCCOc1ccccc1-c1nc2[nH]c3c(c2c(=O)[nH]1)CCN(C)C3", "Inhibition": 8}
{"smiles": "O=C(NCC1CC1)C1Cc2c([nH]c3ccc(Br)cc23)C2(CCN(CCc3ccccc3)CC2)N1", "note": "(stereo not given)", "Inhibition": 14}
{"smiles": "CN1CCCC(COc2cc3c(cc2Br)CCN3C(=O)Nc2ccc(-c3ccncc3)c(Cl)c2)C1", "note": "(stereo not given)", "Inhibition": 99}
{"smiles": "Cl.Clc1cnc2ccc3c(c2c1CCN1CCC(NCc2cc4c(cn2)OCCO4)CC1)OCCO3", "Inhibition": 3}
{"smiles": "Oc1cc(Nc2ccnc3cc(-c4ccc(CN5CCCCC5)o4)ccc23)c(Cl)cc1F", "Inhibition": 30}
{"smiles": "COc1cc(C2Nc3ccc4ccccc4c3C3=C2C(=O)CC(C)(C)C3)ccc1Oc1ccc([N+](=O)[O-])cc1C#N", "note": "(stereo not given)", "Inhibition": 8}
{"smiles": "CC(CN1CCN(C)CC1)C(=O)Nc1cccc(-c2ccc(-c3nc4cc(F)ccc4[nH]3)cc2)c1", "note": "(stereo not given)", "Inhibition": 10}
{"smiles": "N#Cc1ccc(NC(=O)NC2CCN(CCCCCNC(=O)/C=C/c3ccc(Cl)c(Cl)c3)CC2)cc1", "Inhibition": 15}
{"smiles": "O=C(CCc1c[nH]cn1)Nc1ccc(-c2ccc(-c3nc4ccccc4[nH]3)cc2)cc1", "Inhibition": 46}
{"smiles": "Clc1ccc2c(NCc3ccccc3)ccnc2c1", "Inhibition": 40}
{"smiles": "Fc1ccc(-c2cc3ncnc(N4CCN(CCN5CCCC5)CC4)c3s2)cc1", "Inhibition": 25}
{"smiles": "CN(C)CC(O)C(c1ccccc1)c1ccc(Cl)cc1.O=C(O)CCC(=O)O", "note": "(stereo not given)", "Inhibition": 4}
{"smiles": "Cc1ccc(Cn2cnc3cc(C(=O)Nc4ccc(-c5ccc(CN(C)C)cc5)cc4)ccc3c2=O)o1", "Inhibition": 43}
{"smiles": "O=C(O)C(F)(F)F.O=c1[nH]ccc2nc(N[C@@H]3CCNC3)nc(Nc3cc(Cl)cc(Cl)c3)c12", "Inhibition": 99}
{"smiles": "Cc1ccc(Nc2nc(N/N=C/c3cccc([N+](=O)[O-])c3)nc(Nc3ccccc3)n2)c(C)c1", "Inhibition": 9}
{"smiles": "COc1ccc(-c2nc(NC(=O)Cc3ccc(OC)c(OC)c3)sc2C)cc1", "Inhibition": 33}
